# Compound activity (PubChem)
# BoNT A protease: inhibitors of Botulinum neurotoxin A light chain protease | inhibition, % at 10 µM | multiplex microsphere protease substrate cleavage, flow cytometry | hit rate 0.17% among 360,000 | AID 588499
# Anthrax LF prot: blocks Bacillus anthracis lethal factor protease; P15917; inhibition, % at 10 µM; multiplex microsphere protease cleavage assay, LF; hit rate 0.12% among 360,000
# MazEF act: activators of E. coli MazEF toxin-antitoxin RNase. FAM/BHQ RNA-DNA oligo cleavage fluorescence, 5 h. activation, % at 20 µM. hit rate 0.32% among 350,000. P0AE70; in the data active means activation above about 50%
# Target sequence (P0AE70 whole entry, looked up): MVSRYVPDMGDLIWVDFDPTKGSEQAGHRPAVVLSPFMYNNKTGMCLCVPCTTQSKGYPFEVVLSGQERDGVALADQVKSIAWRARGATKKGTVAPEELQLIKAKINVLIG
# Autofluor counter: compound fluorescence in toxin protease inhibitor counterscreen. hit rate 3.1% among 360,000. fluorescence intensity (concentration not given with the values). AID 624483. compound autofluorescence counterscreen, microsphere flow cytometry; hits give high values; in the data active means fluorescence intensity above about 16000; inconclusive means no clear call, values can overlap the other calls
# BoNT F protease: blocks Botulinum neurotoxin F light chain protease. AID 588497. hit rate 0.22% among 360,000. inhibition, % at 10 µM. Multiplex microsphere protease cleavage assay, flow cytometry; in the data active means inhibition above about 35%, passing the limit was not always enough; inconclusive means no clear call, values can overlap the other calls
# Numbers stand for hits; . = inactive; ? = inconclusive; / = no result shown. An excerpt weighted towards active compounds, which were near 3.7% of everything screened. Unless noted, no stated cut-off is given here; in the data, active means inhibition above about 30%; inconclusive means no clear call, values can overlap the other calls; inactive means below that.
SMILES,BoNT A protease,Anthrax LF prot,MazEF act,Autofluor counter,BoNT F protease
COc1ccccc1-c1ccc(Nc2cccc(C(F)(F)F)c2)nn1,.,.,.,.,.
O=C(NC(=S)NCC1CCCO1)c1ccccc1Br (stereo not drawn),.,.,.,.,.
O=C(CSc1ncn[nH]1)Nc1ccccc1-c1ccccc1,.,.,.,.,.
Cc1ccc(/C(O)=C2\C(=O)C(=O)N(CCCN3CCOCC3)C2c2ccccc2F)cc1 (stereo not drawn),.,.,.,.,.
CCN(CC)CCNC(=O)c1c(C)oc2cc(Br)c(OC)cc12,.,.,.,21610,.
Cc1cc(C(=O)Nc2sc(C)c(C)c2C#N)c(C)o1,?,.,.,16457,.
O=c1c2cc(N3CCOCC3)ccc2[nH]c(=S)n1CC1CCCO1 (stereo not drawn),.,.,.,22212,.
O=C(O)CSc1ncnc2sc3c(c12)CCC3,.,.,.,19351,.
O=C(NCc1ccc(F)cc1F)[C@@H]1CCCN1C(=O)[C@@H]1CCCN1C(=O)c1cccc2ccccc12,.,.,/,.,.
N/C(=N\OC(=O)CCC1CCCC1)c1ccc(Br)cc1,.,.,.,.,.
COc1ccccc1S(=O)(=O)N(C)C[C@@H]1OCc2cnnn2CCCC(=O)N([C@@H](C)CO)C[C@@H]1C,.,.,.,.,.
Cc1ccc(-c2nnn(CC(=O)N(c3ccccc3F)C(C(=O)NCC3CCCO3)c3c[nH]c4ccccc34)n2)cc1 (stereo not drawn),.,.,.,16194,.
Cn1c(NCc2cccnc2)nc2cc(-c3ccc(C(=O)N4CCOCC4)cc3)sc2c1=O,.,.,/,.,.
C=CCSc1nc(=O)n2ccccc2n1,.,.,.,.,.
CCCCNC(=O)CCCCn1c(=S)[nH]c2c([nH]c3ccc(OC)cc32)c1=O,.,.,.,.,.
c1ccc(Oc2ccccc2-c2cc(NCCc3cccnc3)n3nccc3n2)cc1,.,.,/,.,.
CCN(CCCNC(=O)CCn1c(=S)[nH]c2cc3c(cc2c1=O)OCO3)c1cccc(C)c1,.,.,.,.,.
COC(=O)c1nn(-c2ccccc2)c(=O)cc1Oc1ccc(Cl)cc1,.,.,.,.,.
N#Cc1c(N)nc2c(c1-c1ccc(F)cc1)CCC2,/,/,.,/,/
Cc1nc(-c2cccnc2)sc1C(=O)Nc1ccc(C(F)(F)F)cc1,?,.,.,22745,.
COc1ccc(N(C=O)C(C(=O)Nc2c(C)cccc2C)c2ccccc2)cc1 (stereo not drawn),.,.,.,.,.
CC1COc2c3ccccc3nn21 (stereo not drawn),.,.,/,.,.
COc1ccc(C2CC(=O)C=C3c4ccc(OC)cc4CCC32)cc1 (stereo not drawn),.,.,.,.,.
C=Cc1ccc(CC2(C)C(=O)Nc3ccc(-c4cccnc4)cc32)cc1 (stereo not drawn),.,.,/,.,.
COc1ccccc1-c1ccc(NC2CCCCC2)nn1,.,.,.,23544,.
SMILES,BoNT A protease,Anthrax LF prot,MazEF act,Autofluor counter,BoNT F protease
CN1C(=O)CC(NNC(=O)c2ccc(Cl)cc2)C1=O (stereo not drawn),.,.,.,22298,.
CC1=C(C(=O)N(C)C)CC(CC(=O)NCCc2ccccn2)C(=O)N1CCCN1CCCC1=O (stereo not drawn),.,.,.,.,.
O=C(NC(=S)Nc1ccc2c(c1)OCCO2)c1ccccc1,?,.,.,25451,.
COc1ccc(CNC(=O)c2noc3c2CCCCC3)cc1,.,.,.,21035,.
CC(C)OC(=O)CSc1nnc(-c2ccccn2)n1C,.,.,.,17273,.
O=c1oc2c(CN3CCOCC3)c(O)ccc2c2c1CCC2,.,.,.,20943,.
CS(=O)(=O)Nc1ccc(S(=O)(=O)N2CCCCCC2)cc1,.,.,.,.,.
COc1cc(NC(=O)CSc2ncccc2C(=O)OC(C)C)cc(OC)c1,.,.,.,23173,.
COc1ccc2ccccc2c1C=NN1CCCCC1,.,.,.,.,.
COc1ccc([C@H]2C[C@H](O)[C@@H](n3cc(-c4ccc(F)cc4)nn3)CN2CC2CCCCC2)cc1,.,.,.,.,.
C=CCOC(=O)C1=C(C)OC(N)=C(C(=O)OCC)C12C(=O)N(CC(N)=O)c1ccccc12 (stereo not drawn),?,.,.,19254,.
O=C(O)Cc1ccc(C(=O)c2ccc(Cl)cc2Cl)s1,.,.,.,.,.
CCc1ccc(/C=C2\SC(=S)N(CCCC(=O)N(CCO)c3ccccc3)C2=O)cc1,.,.,.,.,.
CSc1nc2ccc(Cl)cc2[nH]1,.,.,.,20323,.
CC(=O)Cn1cnc2c(cnn2-c2ccc(F)cc2)c1=O,.,.,.,.,.
COC(=O)[C@H](C)NC(=O)NCc1ccco1,.,.,.,20251,.
O=C(NCc1ccco1)C1CN(S(=O)(=O)c2ccccc2)CCN1S(=O)(=O)c1ccccc1 (stereo not drawn),.,.,.,20955,.
COC(=O)c1ccc(NS(=O)(=O)c2ccc(OC)cc2)cc1,?,.,.,22817,.
O=C(CSc1nnnn1C1CCCCC1)N1c2ccccc2Sc2ccccc21,?,.,.,19588,.
O=C(Nc1c(C(=O)N2CCOCC2)cnn1-c1ccccc1)c1ccco1,?,.,.,23770,.
CCOC(=O)C1=C(CN2c3ccccc3CC2C)NC(=O)NC1c1ccccc1 (stereo not drawn),54,44,.,.,.
Cc1ccc(OC(=O)c2ccc(N3CCOCC3)c([N+](=O)[O-])c2)cc1,.,.,.,19491,.
COC(=O)C(C)N(C(=O)c1ccc(Cl)cc1)c1c(C)cccc1C (stereo not drawn),.,.,.,21162,.
O=C(Nc1ccc(NS(=O)(=O)c2ccccc2)cc1)c1ccccc1,.,.,.,.,.
COc1ccc(CCn2c(NN)nc3c2c(=O)[nH]c(=O)n3C)cc1,/,/,.,/,/
SMILES,BoNT A protease,Anthrax LF prot,MazEF act,Autofluor counter,BoNT F protease
O=C(CSc1nc(O)cc(=O)n1-c1ccccc1)Nc1ccccn1,.,.,.,.,.
CCOC(=O)C1CCCCN1Cc1ccccc1C(F)(F)F (stereo not drawn),.,.,.,17635,.
CC(C)C(C)(C#N)NC(=O)CSc1nc(C2CCCCC2)n(-c2ccccc2)n1 (stereo not drawn),.,.,.,.,38
Cc1ccc(CNS(=O)(=O)c2ccc(Cl)s2)cc1,.,.,.,.,.
Cc1cccc(NC(=O)c2cc(-c3cc(C)ccc3O)n[nH]2)c1,.,.,.,.,.
COCCCN1C(=O)C(CC(=O)NCCCN(C)C)CC(C(=O)N(C(C)C)C(C)C)=C1C (stereo not drawn),.,.,/,.,.
Cc1ccc(-c2nnn(CC(=O)N(c3ccccc3)C(C(=O)NCC3CCCO3)c3ccc(Cl)cc3)n2)cc1 (stereo not drawn),.,.,.,.,.
